In all, about 13,000 compounds went through this assay and fewer than 10 showed an effect of 50% or more. The list is a sample of the results.
tested on: Plasmodium falciparum; test: GSK_TCMDC: Inhibition of Plasmodium falciparum 3D7 LDH activity, using an LDH reporter assay. Test compounds present at 2uM; assay type: functional, organism-based

Row | Structure (SMILES) | inhibition
1 | COc1ccc(-c2ccc(NC(=O)c3ccccc3)cc2)cc1CN1CCCN(C)CC1 | 3%
2 | C=CCn1c(=N)c(C(=O)NCc2ccc(F)cc2)cc2c(=O)n3cccc(C)c3nc21 | 0%
3 | CC(C)(Oc1ccc(Cl)cc1)C(=O)NCCC1CCN(CCCCCNC(=O)/C=C/c2ccc(Cl)c(Cl)c2)CC1 | 0%
4 | OC(CNCCCCCCNCC(O)c1ccc(Cl)c(Cl)c1)c1ccc(Cl)c(Cl)c1 (stereo not drawn) | 0%
5 | Cc1cccc2nc(-c3ccc(-c4ccc(NC(=O)C(=O)c5cccn5C)cc4)cc3)[nH]c12 | 8%
6 | C[C@H]1CN(Cc2cccc(-c3cc(CNC(=O)c4cccc(CC5CCN(C)CC5)c4)ccc3F)c2)CCN1C | 2%
7 | Nc1c(I)cc(C(=O)Nc2ccc3nc4c(c(N)c3c2)CCCC4)cc1I | 2%
8 | FC(F)(F)c1cccc(Nc2nc3nonc3nc2NC2C3CC4CC(C3)CC2C4)c1 (stereo not drawn) | 0%
9 | COc1ccc2nccc([C@@H](O)CN3CCC(NCc4cc5cccc(O)c5[nH]4)CC3)c2c1 | 0%
10 | Fc1ccc2[nH]c(-c3cccc(-c4cccc(CN5CCN(c6cnccn6)CC5)c4)c3)nc2c1 | 0%
11 | O=C(Cc1ccccc1)NC(c1ccc(Cl)cc1)c1ccc2cccnc2c1O (stereo not drawn) | 0%
12 | Cc1noc(C)c1-c1ccc2c(Nc3ccccc3C(C)(C)C)c(C(=O)NCc3ccccc3)cnc2c1 | 0%
13 | Cc1cccc2nc(-c3ccc(-c4cccc(NC(=O)c5cncn5C)c4)s3)[nH]c12 | 0%
14 | CC(C)CNCc1cccc(-c2cccc(CN(CCCN3CCN(C)CC3)C(=O)CCC3CCCC3)c2)c1 | 0%
15 | Cc1cc(NC2CCN(CC3CCCCC3)C2)nc(Nc2ccc(Cl)cc2)n1 (stereo not drawn) | 0%
16 | Cc1noc(C)c1-c1ccc2c(Nc3cccc4c3-c3ccccc3C4=O)c(C(=O)NCc3ccccc3I)cnc2c1 | 2%
17 | CC(=O)Nc1ccc(OCCCCN(Cc2ccccc2C(F)(F)F)c2ccc(C#N)c(C(F)(F)F)c2)c(Cl)c1 | 0%
18 | COc1ccc(-c2cccc(NC(=O)c3ccc(Cl)cc3)c2)cc1CN1CCNCC1 | 0%
19 | COc1ccc2c(NN=Cc3ccc(F)cc3)ccnc2c1 | 0%
20 | COc1ccc(C=NN=c2cc(C)[nH]c3ccccc23)cc1OC | 0%
21 | COC(=O)c1cccc(CNCc2ccc(-c3cccc(-c4nc5cc(C(F)(F)F)ccc5[nH]4)c3)cc2)c1 | 6%
22 | CCn1c(-c2nonc2N)nc2c(-c3ccccc3)ncc(OCCCCNCCc3ncc[nH]3)c21 | 0%

Row | Structure (SMILES) | inhibition
23 | CCc1c[nH]c2c(N3CCCS3(=O)=O)cc(C(=O)N[C@@H](Cc3ccccc3)[C@H](O)CNC(C)(C)CCCC(C)C)cc12 | 0%
24 | COc1ccc(C2CCC(NCCCCNC(=O)c3ccc(NC(=O)c4ccc(Cl)cc4)cc3)CC2)cc1 (stereo not drawn) | 0%
25 | Cc1c(-c2ccc(C(=O)NC3CC(C)(C)NC(C)(C)C3)cc2)[nH]c2cc(Cl)c(Cl)cc12 | 0%
26 | O=C(Nc1cccc(F)c1)c1ccc(C(=O)NC2CCN(CC3CCCCC3)CC2)cc1 | 0%
27 | CC(C)NCc1ccc(-c2ccc(NC(=O)c3ccc(C#N)cc3)cc2)cc1 | 0%
28 | FC(F)(F)c1ccc2[nH]c(-c3ccc(-c4cccc(CN5CCN(c6ccncc6)CC5)c4)cc3)nc2c1 | 2%
29 | O=C(Nc1nc(-c2ccccn2)cc2ccccc12)c1cccc(Cl)c1 | 0%
30 | NC(=O)C1CCN(Cc2cccc(-c3cccc(-c4nc5cc(F)ccc5[nH]4)c3)c2)CC1 | 3%
31 | CC(C)(C)c1ccc(CNC(=O)c2ccc(CNC3CCC(N)CC3)s2)cc1 (stereo not drawn) | 4%
32 | CC1(C)N=C(N)N=C(N)N1c1ccc(Cl)c(Cl)c1 | 0%
33 | Cc1cc(=NN=Cc2ccccc2Cl)c2ccc(F)cc2[nH]1 | 0%
34 | Cc1cc(CNCCCCCCCNCc2ccc(-c3ccccc3)cc2)ccc1O | 0%
35 | Cc1cc(=NN=Cc2ccc(F)cc2)c2ccc(C(F)(F)F)cc2[nH]1 | 0%
36 | COc1cc(C=NN=c2cc(C)[nH]c3ccccc23)cc(OC)c1OC | 0%
37 | O=C(NCCc1ccccc1)N(Cc1ccccc1-c1ccc(CNC2CCCC2)cc1)C1CCN(Cc2ccccc2)CC1 | 1%
38 | CCN(CC)CCN(Cc1ccc(-c2ccc(C(F)(F)F)cc2)cc1)C(=O)Cn1c(CCc2cccc(F)c2F)nc(=O)c2ccc(F)cc21 | 3%
39 | COc1ccc(CNCc2ccc(F)cc2)cc1-c1ccc(OC)c(S(=O)(=O)NCCN2CCCC2)c1 | 5%
40 | COc1ccc2c(N/N=C/c3cccc([N+](=O)[O-])c3)ccnc2c1 | 5%
41 | CCCCN1CCN(CCCNc2c3ccccc3nc3ccccc23)CC1 | 0%
42 | CON=Cc1ccn(-c2ccc(O)c3c2C[C@H]2C[C@H]4[C@H](N(C)C)C(O)=C(C(N)=O)C(=O)[C@@]4(O)C(O)=C2C3=O)c1 | 0%
43 | CN(C)Cc1ccc(-c2ccc3c(Nc4ccc(Cl)cc4F)ccnc3c2)o1 | 0%
44 | CN(C)c1ccc(-c2nc3cc(N)ccc3[nH]2)cc1 | 0%

Row | Structure (SMILES) | inhibition
45 | Cc1cc(O)c(-c2cccc(Oc3ccc(Cl)cc3)c2)c(C)n1 | 0%
46 | O=C(CNC(=O)c1ccc(O)cc1)Nc1ccc(-c2cccc(-c3nc4cc(C(F)(F)F)ccc4[nH]3)c2)cc1 | 3%
47 | CCOc1cc[nH]c(=O)n1 | 5%
48 | O=C(NCCCCN1CCC(c2ccc3c(c2OCCO)CCCC3)CC1)c1ccc2oc(-c3ccc(C(F)(F)F)cc3)cc2c1 | 4%
49 | FC(F)(F)COc1ccc2ccccc2c1CCNCCCCNCCc1c(OCC(F)(F)F)ccc2ccccc12 | 0%
50 | COc1ccc2nccc(N3CCC(CCNCc4cc5c(cn4)OCCO5)CC3)c2n1 | 7%
51 | Cc1c2ccc(N(C)c3ccnc(Nc4ccc5c(c4)nc(NC(C)C)n5C)n3)cc2nn1C | 0%
52 | COc1ccc(CNC(=O)Nc2cccc(-c3csc(NC(=N)N)n3)c2)cc1 | 1%
53 | O=C(C=Cc1ccc(Cl)c(Cl)c1)NCCCCCN1CCC(CCNC(=O)/C=C/c2ccccc2)CC1 | 0%
54 | CCN(CC)CCN(Cc1ccc(-c2ccc(C(F)(F)F)cc2)cc1)C(=O)Cn1c(CCc2ccc(F)cc2)nc(=O)c2ccccc21 | 0%
55 | Cn1cccc1C(=O)C(=O)Nc1cccc(-c2ccc(-c3nc4cc(C(F)(F)F)ccc4[nH]3)cc2)c1 | 0%
56 | CC(=O)Nc1ccc(C(=O)Nc2cccc(-c3cccc(-c4nc5cc(F)ccc5[nH]4)c3)c2)cn1 | 1%
57 | Nc1ncc(-c2ccc3nccc(-c4ccncc4)c3c2)cc1S(=O)(=O)N1CCCCC1 | 3%
58 | Cc1cc(NCC(c2ccccc2)c2ccccc2)nc(NCC2CCCCC2)n1 | 3%
59 | N#Cc1cccc(C(=O)Nc2ccc(-c3ccc(CN4CCCC4)cc3)cc2)c1 | 0%
60 | Cc1[nH]c(C)c(-c2ccc(OCc3cc(F)cc(F)c3)nc2)c(=O)c1Cl | 0%
61 | CC(=O)Nc1ccc(CCNC(C)Cc2ccc(C(=O)Nc3ccc(CC(C)NCCc4cccc(Cl)c4)cc3)cc2)cc1 (stereo not drawn) | 0%
62 | c1cc(-c2ccc(CNCCCN3CCOCC3)cc2)cc(-c2nc3ccccc3[nH]2)c1 | 0%
63 | Clc1ccccc1C=NN=c1cc[nH]c2ccccc12 | 0%
64 | O=C1CCCN1CCCNCc1ccc(-c2ccc(-c3nc4cc(F)ccc4[nH]3)cc2)cc1 | 0%
65 | Cc1[nH]c(C)c(-c2ccc(C#Cc3ccc(F)cc3F)cc2)c(=O)c1Br | 0%
66 | COc1ccc(OC)c(-c2ccc(=O)n(CC(=O)Nc3cccc4ccccc34)n2)c1 | 3%

Row | Structure (SMILES) | inhibition
67 | CC(C)(C)c1ccc(CNC(=O)/C=C/c2ccc(-c3nc4cc(C(C)(C)C)ccc4[nH]3)cc2)cc1 | 0%
68 | CN(C)CCCN1CCN(Cc2ccc(-c3ccc(-c4nc5ccccc5[nH]4)s3)cc2)CC1 | 4%
69 | CC(C)Nc1nc(NCCc2c[nH]cn2)nc(Nc2ccc(Oc3ccccc3)cc2)n1 | 1%
70 | CN1CCC(NC(=O)c2cc(Oc3ccc4c(c3)CCN4C(=O)Nc3cccc(C(F)(F)F)c3)ccn2)CC1 | 0%
71 | FC(F)(F)COc1c(CCNCCCCNCCc2ccc3ccccc3c2OCC(F)(F)F)ccc2ccccc12 | 0%
72 | CN(CCN)Cc1cccc(-c2cccc(-c3nc4cc(C(F)(F)F)ccc4[nH]3)c2)c1 | 0%
73 | CC(C)CCCC(C)NC[C@@H](O)[C@H](Cc1ccccc1)NC(=O)c1cc(N2CCCC2=O)cc(N(c2ccccc2)S(C)(=O)=O)c1 (stereo partly drawn) | 0%
74 | ON=C(c1nc2ccccc2[nH]1)c1nc2ccccc2[nH]1 | 6%
75 | O=S(=O)(NCCN1CCCC1)c1cccc(-c2ccc(CNCc3ccsc3)cc2)c1 | 6%
76 | COc1cccc(CCc2nc3c(N4CCC(Cc5ccccc5)CC4)cccc3n2CC2CNCCO2)c1 (stereo not drawn) | 4%
77 | CCN(CC)CCN(Cc1ccc(-c2ccc(C(F)(F)F)cc2)cc1)C(=O)Cn1c(CCc2ccc(F)c(C#N)c2)nc(=O)c2ccccc21 | 0%
78 | CCc1c(CCNCCCCCCNCCc2ccc(Br)cc2)ccc(O)c1O | 0%
79 | Nc1c2c(nc3ccc(Oc4ccc(Cl)cc4)cc13)CCCC2 | 0%
80 | Cc1cc(N[C@@H](Cc2ccccc2)C(=O)NCc2cccs2)nc(NCCc2ccccn2)n1 | 0%
81 | COc1cc(C=CC(=O)N2CCC(CCN3CCC(c4c[nH]c5ccccc45)CC3)CC2)cc(OC)c1 | 0%
82 | COc1cc2nc(N3CCC(CNC(=O)c4ccc(NC(=O)c5ccc(Cl)cc5)cc4)CC3)nc(N)c2cc1OC | 0%
83 | CCNC1=NC2=C(CC(C(C)(C)C)CC2)C2(CCC(C(C)(C)C)CC2)S1 (stereo not drawn) | 4%
84 | Cc1ccc(Cc2c[nH]c(NCCSCc3ccc(CN4CCOCC4)o3)nc2=O)cn1 | 0%
85 | Cc1cc(-c2c[nH]c3ncc(-c4cccc5ncccc45)cc23)ccc1C(=O)O | 0%
86 | Cc1cccc2nc(-c3ccc(-c4ccc(CN5CCCCC5)cc4)cc3)[nH]c12 | 0%
87 | Cc1cc(I)ccc1Nc1nc2nonc2nc1Nc1ccc(I)cc1C | 0%
88 | CS(=O)(=O)c1ccc(CNCc2ccc(-c3cccc(-c4nc5cc(C(F)(F)F)ccc5[nH]4)c3)cc2)cc1 | 8%

From ChEMBL document CHEMBL1157539, “Thousands of chemical starting points for antimalarial lead identification” (Nature, 2010)
